Pf growth 96h: inhibits malaria parasite growth, 96 h; Potency, µM (doses to about 28.7 µM), for inactives: at the top dose activity change, negative = inhibition, actives largely listed as inhibitors; actives 6.9% (n = 320,000); P. falciparum luciferase reporter growth, 96 h; also: potency is read from the fitted curve at half-maximal effect; % is scaled to controls: 0 for no effect and ±100 for the full control effect
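Delayed-death screen, second-generation endpoint: infected erythrocytes, 2% hematocrit, 0.05% parasitemia final; 96 hours at 37 C, 5% CO2; luciferase detection reagent; luminescence decrease equals reduced growth.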
HCMV antiviral: human cytomegalovirus inhibition; HFF cells, HCMV-luciferase reporter, 72 h; stronger effect = lower value; activity change, negative = inhibition, % at 57.5 µM; actives 4.5% (n = 410,000); in the data active = activity change below about -60%; inconclusive = no clear call, values can overlap the other calls; inactive = above about -39%; also: % is scaled to controls: 0 for no effect and ±100 for the full control effect
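Steps: HFFs plated, 16 h 37C; compounds added; HCMV-luciferase added to MOI 1 PFU/cell; 72 h 37C; OneGlo reagent, 5 min room temperature; luminescence read, normalized to controls.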
CHX counter: counter-screen hit for Shiga toxin inhibitors, cycloheximide; actives 12% (n = 300,000); max response, %; cell reporter, cycloheximide protein synthesis inhibition counterscreen; AID 2314; in the data active = max response mostly above about 13%, no sharp cut-off; inactive = mostly below about 14%; also: read at 38.3 µM for the half of the compounds with a filed dose; 0% is about no effect
Shiga toxin inh: blocks Shiga toxin action in Vero cells; Vero cells, Shiga toxin protein synthesis inhibition reporter; inhibition, % at 38.7 µM; actives 9.2% (n = 290,000); in the data active = inhibition mostly above about 28%, no sharp cut-off; inactive = mostly below about 43%; also: 0% is about no effect
Pf growth 48h: P. falciparum growth inhibition at 48 hours (one generation) | actives 5.9% (n = 310,000) | P. falciparum luciferase growth in erythrocytes, 48 h | AID 504832 | Potency, µM (highest dose often 28.7 µM), for inactives: top-dose activity change, negative = inhibition, actives largely listed as inhibitors; also: potency is read from the fitted curve at half-maximal effect; % is scaled to controls: 0 for no effect and ±100 for the full control effect
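A one-generation exposure of luciferase-tagged malaria parasites in RPMI 1640/Albumax erythrocyte culture, 37 C and 5% CO2. Inhibition is inferred from decreased luminescence after adding detection reagent.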
* = called active by the depositor; ? = inconclusive; · = no result given; + = active, no number; ! = not confirmed by another sample; [ ] = another dose, or the depositor's remark. Rows were chosen to be rich in hits. Some 20% of all compounds tested hit in one or more screens of this group. Unless noted, calls follow the shape of the dose curve; as a rule, active = well fitted inhibition curve with a large enough effect; inconclusive = small, poorly fitted or top-dose-only effect, or another doubt; inactive = no such curve, though single readings can be large or run the other way.

SMILES | Pf growth 96h | HCMV antiviral | CHX counter | Shiga toxin inh | Pf growth 48h
COc1ccc(CN(C)C(C)C(=O)Nc2ccc([N+](=O)[O-])cc2Cl)cc1OC (stereo not given) | 12µM* | 80 | -3 | -10 | ?
CSc1nc2c(=O)[nH]cnc2s1 | · | -9 | · | · | ·
CC(C)CC(=O)Nc1ccc(-c2nc3ccccc3c(=O)[nH]2)cc1 | 352% | 32 | 32* | 73* | 235%
O=C(C[n+]1ccc(C(=O)NCc2ccccc2)cc1)c1ccc(OC(F)F)cc1 | -24% | 33 | -3 | -4 | 1%
C[C@@]12C=Cc3occc3C1CC[C@@]13C[C@@H](CCC12)[C@@](O)(CO)C3 (stereo not given in full) | · | · | 0 | 23 | ·
CCCNC(=O)C(Cc1ccc(I)cc1)NC(=O)c1ccc2ccccc2n1 (stereo not given) | -2% | 18 | · | · | ?
NC(Cc1ccccc1)C(O)(c1ccccc1)c1ccccc1 (stereo not given) | ? | -5 | -6 | 24 | ?
COc1ccc(NC(=O)/C=C/c2ccco2)cn1 | 181% | -26 | 36* | 90* | 245%
COC(=O)CSc1nnc(-c2ccoc2C)n1-c1ccc(OC)cc1 | ? | -32 | -3 | -7 | 6%
CCc1ccc2nc(N(CCN(C)C)C(=O)c3ccc4ccccc4c3)sc2c1 | 27% | · | 21 | 11 | 5%
COc1cc(OC)cc(N(C(=O)CNC(=O)c2cccs2)C(C(=O)NCC2CCCO2)c2ccc(OC)c(OC)c2)c1 (stereo not given) | ? | -3 | -1 | -13 | ?
O=[N+]([O-])c1cc([N+](=O)[O-])c(Oc2cc(F)cc(F)c2)cc1NN1CCCCC1 | 75% | 2 | · | · | -4%
O=C(COc1ccc(Br)cc1)NCc1cn2ccccc2n1 | 5% | -20 | -4 | -5 | -4%
CC(=O)c1ccc(NC(=O)CN(C)S(=O)(=O)c2cc3c(cc2Cl)NC(=O)CO3)cc1 | · | 8 | · | · | ·
CC1CC(C)CN(c2nc(NCc3ccco3)nc(N)c2[N+](=O)[O-])C1 (stereo not given) | ? | -67* | 3 | 8 | ?
CCOC(=O)N1CCC(NC(=O)CS(=O)Cc2nc(-c3ccccc3C)oc2C)CC1 (stereo not given) | 37% | -7 | -2 | 9 | -7%
CC(C)n1c(SCC(=O)Nc2ccccc2)nc2c1c(=O)n(C)c(=O)n2C | ? | -28 | -1 | -3 | 12µM*
CCN(CC)C(=N)/C(C#N)=N/Nc1ccccc1 | 41% | 81 | 39* | 93* | 67%
CC(C)Oc1ccc(C(=O)Nc2ccc(N3CCN(C(=O)c4ccco4)CC3)cc2)cc1 | ? | -39 | -3 | -10 | ?
c1ccc(CNc2ncnc3c2oc2ccccc23)nc1 | 124% | 70 | 23* | 59* | 67%
CCCn1cnc2cc(NCc3ccccc3O)ccc21 | ? | 2 | 39* | 113* | 33%
Cc1cc(N2CCN(c3nc(-c4ccccc4)cs3)CC2)c2ccccc2n1 | -9% | ? | -2 | -6 | ?
Cc1cc(NC(=O)Cc2ccc(Br)cc2)no1 | ? | -19 | 5 | 18 | -12%
CC(=O)c1cnc2nc(SCc3ccccc3)nn2c1C | -28% | 104 | 35* | 47* | 88%
CCc1cccc(NC(=O)CCC(=O)N2CCSc3ccccc32)c1 | -20% | -66*! | 7 | 11 | ?
SMILES | Pf growth 96h | HCMV antiviral | CHX counter | Shiga toxin inh | Pf growth 48h
CC(=O)c1c(C)n(-c2ccc(Cl)cc2)c2ccc(OC(=O)COc3ccccc3)cc12 | · | -17 | · | · | ·
CCOC(=O)CNC(c1ccccc1)c1cc(Br)ccc1NC(=O)c1ccc(Cl)cc1 (stereo not given) | · | -14 | · | · | ·
Cc1ccc(/C(N)=N/OC(=O)C23CC4CC(CC(C4)C2)C3)cc1 | ? | 5 | 23* | 101* | 35%
COc1ccc(C(=O)N2CCCC(CNC(=O)c3ccccc3Cl)C2)o1 (stereo not given) | 68% | 17 | 18* | 20 | 0%
CCN(CC)c1ccc(C=C2C(=O)OC3(CCCCC3)OC2=O)cc1 | 13% | 34 | 8 | -5 | 25%
Clc1ccc(-c2nnc(Sc3nc4ccccc4o3)c3ccccc23)cc1 | 8% | -82* | 3 | 17 | 37%
CCOc1ccc(S(=O)(=O)c2c(C(=O)c3ccc(CC)cc3)cnc3ccc(C)cc23)cc1 | · | 0 | · | · | ·
COc1ccc(-c2csc3ncnc(N4CCN(S(=O)(=O)c5cccc(C(F)(F)F)c5)CC4)c23)cc1 | 1% | ? | · | · | 10µM*
COc1cccc(S(=O)(=O)NCc2ccc(C(=O)NCC3CCCO3)cc2)c1 (stereo not given) | 28% | 37 | 22 | 45* | 22%
C/C(CC(=O)Nc1cccc2c1CCCC2)=N\NC(=O)c1cccc2ccccc12 | 13µM* | -5 | -2 | -7 | -6%
O=c1c2ccccc2n(Cc2cccc(F)c2)c(=O)n1Cc1ccccc1Cl | · | -18 | · | · | ·
O=C(COC(=O)C1(c2ccccc2F)CCCC1)NCc1ccc2c(c1)OCO2 | -13% | -60* | -2 | -5 | -17%
CN1CCN(NC(=O)c2cc(-c3cccc(Cl)c3)nc3ccccc23)CC1 | 5% | -36 | -4 | -8 | ?
O=[N+]([O-])c1cccc(C2CC(c3ccccc3)=NN2c2ccccc2)c1 (stereo not given) | ? | -26 | 20* | 55 | ?
COc1ccc(C(=O)NC(C)CCc2ccccc2)cc1 (stereo not given) | 0% | -3 | 19* | · | 7%
Nc1[nH]c(C(=O)c2ccccc2)c(-c2cccnc2)c1C(=O)NCCc1ccc(Cl)cc1Cl | · | 0 | · | · | ·
Cc1[nH]nc2c1C1(C(=O)N(Cc3ccc(Cl)cc3)c3ccccc31)C(C#N)=C(N)O2 (stereo not given) | 34% | -70* | 1 | -8 | 13µM*
COc1ccc(Oc2nc(C)cc(C)c2S(C)(=O)=O)cc1 | 62% | -4 | 2 | -3 | 11%
O=C1NCC(c2ccccc2)C1C(=O)N/N=C/c1ccc(Cl)s1 (stereo not given) | 7.4µM* | 6 | 2 | -1 | -29%
CCOC(=O)N1CCN(C(=O)C2CCCN(S(=O)(=O)c3ccc(C)cc3)C2)CC1 (stereo not given) | ? | -61* | -2 | -6 | ·
CCOC(=O)c1c(NC(=O)C2c3ccccc3Oc3ccccc32)sc(C(=O)N(CC)CC)c1C | 0.93µM* | · | 8 | 18 | 1.5µM*
Cc1c(CCOC(=O)C2C3CC4CC(C3)CC2C4)sc[n+]1CC(=O)c1ccc(Br)cc1 (stereo not given) | ? | -103*! | -3 | -20 | ?
COc1ccc(Nc2c3c(nc4ccc(C)cc24)CCC3)cc1 | -2% | -81* | -4 | -5 | 8.3µM*
CCc1ccc(CN2CCN(c3ncccn3)CC2)cc1 | ? | -3 | 26* | · | ?
O=C(N/N=C/c1cc(Cl)ccc1O)c1ccccc1Br | ? | -100* | 40* | 27* | 3.7µM*
CCCOc1cccc(-c2cc(C(=O)NN)c3ccccc3n2)c1 | ? | -28 | 7 | 18 | ?
CCNS(=O)(=O)c1ccc(CCC(=O)Nc2ccc(C(=O)OC)cc2)cc1 | ? | -29 | -2 | -14 | ?
Cc1ccc(-n2cc(CNCCN3CCOC3=O)c(-c3cccc(C)c3)n2)cc1 | -30% | -5 | 16* | 54* | 42%

Screens as filed in PubChem BioAssay.
